# Results published in PubChem BioAssay.
# Activity calls are given as the source filed them.
# Tests used:
# [1] = E. coli DRC41 culture turbidity changes, primary screen, E. coli filamentation inducer project, strain DRC41, OD650, 48 h (AID 1152);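 also: E. coli MC1000 strain DRC41 lacking acrAB efflux pump and sulA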; details: E. coli DRC41 (acrAB sulA), higher = more signal, called active from +8 up or from −8 down
# [2] = small-molecule binders of probe aLefty1, primary screen, biochemical, small-molecule microarray, 635/667 nm fluorescence (AID 1153); details: higher = more signal;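 also: score merges spot fluorescence with signal-to-noise ratio from the scanned slide images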
# [3] = PSAC antagonists in infected red cells, primary screen, cell-based, P. falciparum Indochina, OD700, 1 h (AID 1154); details: P. falciparum Indochina infected RBC osmotic lysis, higher = more signal, called active from +8 up or from −8 down
# [4] = PSAC antagonists in infected red cells, primary screen, cell-based, P. falciparum Indochina, OD700, 2 h (AID 1155);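 also: lysis reports solute entry through the parasite surface anion channel PSAC; channel blockers reduce lysis of infected cells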; details: P. falciparum Indochina infected erythrocytes, osmotic lysis OD700; higher = more signal, called active from +8 up or from −8 down
# [5] = osmotic lysis modulators in infected erythrocytes, primary screen, PSAC antagonist project, cell-based, P. falciparum Indochina, OD700, 3 h (AID 1156); details: higher = more signal, called active from +8 up or from −8 down
# [6] = PSAC antagonists in infected red cells, primary screen, cell-based, P. falciparum Indochina, OD700, 18 h (AID 1157); details: P. falciparum Indochina infected erythrocytes, osmotic lysis OD700, 18 h; higher = more signal, called active from +8 up or from −8 down
# [7] = modulators of S6 phosphorylation in cells, primary screen, cell-based, A549, cytoblot, luminescence, serum-stimulated (AID 1158); details: A549 phospho-S6 cytoblot, 5 h, higher = more signal;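 also: serum-stimulated A549 lung adenocarcinoma cells; signal is phosphorylated S6 detected by cytoblot immunostaining with HRP secondary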
# [8] = biological target: NADPH oxidase 2 (Homo sapiens) (UniProt P04839); assay: NOX2-dependent H2O2 signal modulators, primary screen, NOX inhibitor project, cell-based, HEK293-NOX2, PMA-stimulated, Amplex Red fluorescence (AID 1159); details: 45 min, higher = more signal, called active from +8 up or from −8 down; also: test concentration not given here
# Sequence of NADPH oxidase 2 (Homo sapiens) (P04839 whole entry, looked up): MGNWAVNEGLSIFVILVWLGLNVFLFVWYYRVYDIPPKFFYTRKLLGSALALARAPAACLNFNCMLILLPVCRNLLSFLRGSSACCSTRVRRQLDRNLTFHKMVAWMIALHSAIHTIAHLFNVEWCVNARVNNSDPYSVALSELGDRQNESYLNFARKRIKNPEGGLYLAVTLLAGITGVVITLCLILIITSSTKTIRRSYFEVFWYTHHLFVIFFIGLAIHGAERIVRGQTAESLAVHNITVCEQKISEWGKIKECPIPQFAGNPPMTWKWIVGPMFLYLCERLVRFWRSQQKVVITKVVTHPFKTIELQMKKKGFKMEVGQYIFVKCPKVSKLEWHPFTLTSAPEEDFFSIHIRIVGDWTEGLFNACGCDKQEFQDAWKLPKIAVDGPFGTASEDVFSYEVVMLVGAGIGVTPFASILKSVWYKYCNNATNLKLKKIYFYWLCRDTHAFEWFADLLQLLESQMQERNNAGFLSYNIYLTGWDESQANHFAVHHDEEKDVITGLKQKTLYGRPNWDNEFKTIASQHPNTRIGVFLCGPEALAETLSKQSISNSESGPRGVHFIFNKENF
# [9] = biological target: NADPH oxidase 4 (Homo sapiens) (UniProt Q9NPH5); assay: NOX4-dependent H2O2 signal modulators, primary screen, NOX inhibitor project, cell-based, HEK293-NOX4, tetracycline-induced, Amplex Red fluorescence (AID 1160); details: 45 min, higher = more signal, called active from +8 up or from −8 down
# Sequence of NADPH oxidase 4 (Homo sapiens) (Q9NPH5 whole entry, looked up): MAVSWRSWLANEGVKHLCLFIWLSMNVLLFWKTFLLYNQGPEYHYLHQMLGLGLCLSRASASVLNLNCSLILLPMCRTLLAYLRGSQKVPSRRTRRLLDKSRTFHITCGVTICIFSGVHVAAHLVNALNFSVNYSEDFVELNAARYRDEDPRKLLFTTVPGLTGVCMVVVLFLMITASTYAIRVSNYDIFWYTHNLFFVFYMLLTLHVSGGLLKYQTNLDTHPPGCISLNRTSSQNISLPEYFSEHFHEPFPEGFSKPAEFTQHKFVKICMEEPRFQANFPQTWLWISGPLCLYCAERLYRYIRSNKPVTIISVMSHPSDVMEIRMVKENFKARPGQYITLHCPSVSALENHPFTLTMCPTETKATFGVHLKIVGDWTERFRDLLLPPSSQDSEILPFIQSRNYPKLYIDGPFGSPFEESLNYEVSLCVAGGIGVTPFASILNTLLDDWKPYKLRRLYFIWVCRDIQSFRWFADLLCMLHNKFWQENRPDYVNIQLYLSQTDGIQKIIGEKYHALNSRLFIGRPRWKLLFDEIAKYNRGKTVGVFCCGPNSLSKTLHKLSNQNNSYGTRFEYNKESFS
# [10] = biological target: NADPH oxidase 5 (Homo sapiens) (UniProt Q96PH1); assay: NOX5-dependent H2O2 signal modulators, primary screen, NOX inhibitor project, cell-based, HEK293-NOX5, Amplex Red fluorescence (AID 1161); details: HEK293-NOX5, ionomycin, 45 min, higher = more signal
# Sequence of NADPH oxidase 5 (Homo sapiens) (Q96PH1 whole entry, looked up): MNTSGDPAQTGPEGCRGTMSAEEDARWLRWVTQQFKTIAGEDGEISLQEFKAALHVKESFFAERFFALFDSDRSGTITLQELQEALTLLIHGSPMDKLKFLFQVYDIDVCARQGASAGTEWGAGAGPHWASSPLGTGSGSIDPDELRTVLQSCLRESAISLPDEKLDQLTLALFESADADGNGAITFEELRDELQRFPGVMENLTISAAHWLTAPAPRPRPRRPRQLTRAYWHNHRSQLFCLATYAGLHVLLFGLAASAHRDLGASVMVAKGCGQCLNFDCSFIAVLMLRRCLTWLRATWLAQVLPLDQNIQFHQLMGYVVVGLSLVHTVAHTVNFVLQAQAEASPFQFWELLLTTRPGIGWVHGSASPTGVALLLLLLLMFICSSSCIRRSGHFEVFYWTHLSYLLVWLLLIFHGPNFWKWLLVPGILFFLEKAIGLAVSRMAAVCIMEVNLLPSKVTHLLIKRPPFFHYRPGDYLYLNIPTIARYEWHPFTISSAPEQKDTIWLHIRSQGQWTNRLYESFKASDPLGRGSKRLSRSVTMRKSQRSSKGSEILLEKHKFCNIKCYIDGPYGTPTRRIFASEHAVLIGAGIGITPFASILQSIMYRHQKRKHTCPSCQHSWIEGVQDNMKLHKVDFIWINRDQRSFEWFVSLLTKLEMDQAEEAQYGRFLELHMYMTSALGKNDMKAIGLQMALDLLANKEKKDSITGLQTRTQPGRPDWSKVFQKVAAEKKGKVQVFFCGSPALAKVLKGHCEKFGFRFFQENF
# [11] = A549 cell viability effects, profiling panel, calcein-AM fluorescence, 48 h, basal (AID 1162); details: higher = more signal; also: test concentration not given here
# [12] = adipocyte viability effects, profiling panel, cell-based, 3T3-L1 adipocytes, calcein-AM fluorescence, 48 h, basal (AID 1163); details: 3T3-L1 adipocytes viability, higher = more signal; also: test concentration not given here
# [13] = HepG2 cell viability effects, profiling panel, calcein-AM fluorescence, 48 h, basal (AID 1164); details: higher = more signal; also: test concentration not given here
# [14] = MM1S cell viability effects, profiling panel, calcein-AM fluorescence, 48 h, basal (AID 1165); details: higher = more signal;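 also: viability of MM1S multiple myeloma cells under basal unstimulated conditions; test concentration not given here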
# [15] = basal RPMI8226 viability, no added stimulus, profiling panel, cell-based, calcein-AM fluorescence, 48 h, PK04 Diversity Set (AID 1166); details: RPMI8226 myeloma viability, higher = more signal;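 also: cells grown under basal conditions without added stimulus; test concentration not given here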
# [16] = basal HepG2 mitochondrial membrane potential changes, profiling panel, cell-based, JC-1 fluorescence, 24 h, 100 nL compound (AID 1167); details: higher = more signal; also: test concentration not given here
# [17] = basal 3T3-L1 adipocyte mitochondrial potential changes, profiling panel, cell-based, JC-1 fluorescence, 3T3-L1 adipocytes, 24 h, 100 nL compound (AID 1168); details: JC-1 mitochondrial fluorescence, higher = more signal, called active from +8 up or from −8 down; also: test concentration not given here
# [18] = basal RPMI8226 mitochondrial membrane potential changes, profiling panel, cell-based, JC-1 fluorescence, 24 h, 100 nL compound (AID 1169); details: RPMI8226 myeloma, JC-1 mitochondrial potential fluorescence, higher = more signal; also: test concentration not given here
# [19] = basal MM1S mitochondrial membrane potential changes, profiling panel, cell-based, JC-1 fluorescence, 24 h, 100 nL compound (AID 1170); details: higher = more signal; also: test concentration not given here
# [20] = A549 lung cancer cell viability effects, profiling panel, resazurin fluorescence, 24 h, PK04 Diversity Set (AID 1171); details: higher = more signal, called active from +8 up or from −8 down; also: test concentration not given here
SMILES,z-score [1],composite z-score [2],z-score [3],z-score [4],z-score [5],z-score [6],z-score [7],z-score [8],z-score [9],z-score [10],z-score [11],z-score [12],z-score [13],z-score [14],z-score [15],z-score [16],z-score [17],z-score [18],z-score [19],z-score [20]
CN1C(=O)C2C=CC(C(O)c3ccccc3)N(N3CCCCC3)C2C1=O (stereo not given),-2 (inactive),0.0971,0.15 (inactive),0.913 (inactive),0.302 (inactive),0.827 (inactive),-0.965,-0.121 (inactive),-1.01 (inactive),-1.08,-1.15,-0.898,-0.0624,-0.4,0.539,-0.699,0.651 (inactive),0.0583,0.581,-0.789 (inactive)
CC1CC/C=C\[C@H]2OC34C=CCN(c5ccc6ccccc6c5)C(=O)[C@H]3N(CCO)C(=O)[C@@H]4C2C(=O)O1 (stereo not given in full),-0.0648 (inactive),0.552,3.56 (inactive),0.531 (inactive),0.15 (inactive),0.357 (inactive),0.21,1.43 (inactive),1.04 (inactive),2.4,-0.099,0.428,-0.303,1.01,-0.36,-0.438,-0.55 (inactive),-0.0138,1.19,-0.573 (inactive)
C=C(CCCC)C(=O)CC[C@H](OC(=O)c1cccnc1)c1ccc(OCCO)cc1,-0.646 (inactive),-0.0316,24.3 (active),6.53 (inactive),1.8 (inactive),1.39 (inactive),0.178,-1.12 (inactive),0.000526 (inactive),-2.09,-0.15,0.355,-0.478,-3.34,-3.28,0.697,-0.597 (inactive),-0.658,-1.44,-0.475 (inactive)
CS(=O)(=O)CCOC(=O)C1=CC(CCCO)=CC(c2ccc(CN3CCCC3)cc2)N(Cc2cccc(OC(F)(F)F)c2)C=C1C(=O)OCCS(C)(=O)=O (stereo not given),-0.804 (inactive),0.879,1.55 (inactive),0.942 (inactive),0.128 (inactive),0.577 (inactive),0.219,-0.302 (inactive),-0.764 (inactive),-0.504,0.75,0.309,1.81,-1.46,-0.697,3.78,-0.168 (inactive),-0.661,-0.935,0.516 (inactive)
COCCOC(=O)N1C(=O)[C@@]2(c3cc(C#CCCO)ccc31)[C@H](c1ccc(O)cc1)N1[C@H](c3ccccc3)[C@H](c3ccccc3)OC(=O)[C@H]1[C@@H]2C(=O)N1CCN(c2ncccn2)CC1,0.209 (inactive),1.97,1.65 (inactive),0.0986 (inactive),0.599 (inactive),0.235 (inactive),0.078,1.11 (inactive),0.682 (inactive),1.85,-0.858,-0.721,-0.753,-0.0852,0.248,0.0243,-1.45 (inactive),-0.139,-0.611,0.838 (inactive)
O=C1OCC=C[C@H]2OC34C=CCN(CCN5CCOCC5)C(=O)[C@H]3N(CCO)C(=O)[C@@H]4[C@@H]12 (stereo not given in full),-0.738 (inactive),-0.279,0.418 (inactive),0.009 (inactive),-0.392 (inactive),0.33 (inactive),-0.822,1.4 (inactive),0.628 (inactive),1.72,-0.157,0.196,0.804,-0.635,-0.253,-0.464,0.00617 (inactive),-0.299,0.292,-0.124 (inactive)
CC(C)[Si](C#C[Si](C(C)C)(C(C)C)C(C)C)(O[C@H](C)c1cn(Cc2ccccc2)nn1)C(C)C,1.82 (inactive),0.0509,-0.0395 (inactive),0.0422 (inactive),-0.915 (inactive),0.0635 (inactive),-0.217,0.667 (inactive),-0.748 (inactive),-2.82,1.25,-0.425,0.592,0.636,-1.67,1.92,-0.367 (inactive),0.0518,-0.542,0.236 (inactive)
CCCC1(C(=O)OC)C=C2C(=C(c3ccccc3)C(=O)C2C)CN1 (stereo not given),-1.23 (inactive),0.51,2.2 (inactive),0.194 (inactive),0.923 (inactive),0.324 (inactive),-0.267,-0.2 (inactive),-2.64 (inactive),-2.63,-1,-0.446,-0.5,0.136,-1.14,0.0027,-1.23 (inactive),-0.198,-0.949,-0.42 (inactive)
C=C(/C(=C/C[C@H](OC(C)=O)c1ccc(OCCO)cc1)c1cc(C(=O)OC)ccc1OC)C(C)C,0.759 (inactive),0.0844,19.2 (active),4.38 (inactive),3.26 (inactive),1.36 (inactive),0.31,0.864 (inactive),0.217 (inactive),-1.42,1.32,0.0952,0.861,-3.04,-2.43,2.82,-0.0331 (inactive),-0.669,-0.631,1.05 (inactive)
